TROY signal inh: blocks TROY-dependent signaling in reporter cells; Q293 LMP1-TROYcd NF-kB luciferase reporter, 4 h; inhibition, % at 10 µM; 360,000 compounds, 0.98% hits; AID 1347056;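 active = compounds whose plate-normalised and pattern-corrected inhibition of the luciferase reporter signal at the single screening dose is 50% or more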
LMP1 NFkB inh: inhibitors of Epstein-Barr LMP1-induced NF-kappaB reporter; LMP1-induced NF-kappaB luciferase reporter cells, luminescence; inhibition, % at 12.5 µM; 350,000 compounds, 0.69% hits; AID 504558; in the data active = inhibition above about 41%; inconclusive = no clear call, values can overlap the other calls
EWS-Fli block: inhibitors of EWS/Fli oncoprotein transcriptional activity; AID 651661; inhibition, % at 12.6 µM; A673 NR0B1-luciferase reporter, viability-normalised; 350,000 compounds, 0.67% hits;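 active = mean inhibition of at least 50% after viability correction, with every replicate also passing that limit; inconclusive = mean reaches 50% but only one of two replicates passes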;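 note: firefly luciferase signal divided by Alamar Blue viability fluorescence both relative to DMSO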
TWEAK Fn14 block: TWEAK-Fn14 signaling inhibition | inhibition, % at 10 µM | TWEAK-stimulated Fn14 reporter cells, luciferase luminescence, 8 h | 360,000 compounds, 2% hits | AID 1159606; in the data active = inhibition above about 50%
LGR2 inh: Drosophila LGR2 receptor signaling inhibition; inhibition, % at 9.99 µM; HEK293 LGR2, CRE-luciferase, bursicon-stimulated, 4 h; 380,000 compounds, 0.35% hits;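 active = drop in luminescence signal, shown as inhibition above about 50% in the replicate tests, limit read from the data, passing the limit was not always enough; inconclusive = probably only some replicates passing the limit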;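 note: agonist challenge used bursicon conditioned medium at about half maximal strength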
A number is an active result. A selection: hits, their analogues and other compounds. The true share with any hit is near 2.6%.

For O=C1CCCC2=C1C1(CCCC1)N=C(Nc1nc3cc(-c4ccccc4)ccc3o1)N2 the results were TROY signal inh inactive, EWS-Fli block inactive, TWEAK Fn14 block 64 and LGR2 inh inactive.
`O=C(C[C@@H]1CC[C@@H]2[C@H](COC[C@H](O)CN2Cc2ccc(F)cc2)O1)NCCc1ccccc1` gave EWS-Fli block inactive and LGR2 inh inactive.
`O=C(Cc1cccs1)N1CCN=C1SCc1ccc(Br)cc1` gave TROY signal inh inactive, LMP1 NFkB inh inactive, EWS-Fli block inactive, TWEAK Fn14 block inactive and LGR2 inh inactive.
For C[C@H](NC(=O)C[C@H]1C[C@H]2c3cc(NC(=O)CC4CC4)ccc3O[C@H]2[C@@H](CO)O1)c1ccccc1 the results were EWS-Fli block inactive and LGR2 inh inactive.
Screening Cc1[nH]c(=O)c(C(=O)/C=C/c2ccccc2F)c2c1CCCC2 returned TROY signal inh 50, LMP1 NFkB inh 81, EWS-Fli block inactive, TWEAK Fn14 block 89 and LGR2 inh 86.
For c1ccc(COc2ccc(CN3CCN(c4ccccn4)CC3)cc2)cc1 the results were TROY signal inh 57.2, LMP1 NFkB inh inactive and TWEAK Fn14 block inactive.
CCOC(=O)/C=C(\C)Sc1cc(O)c2ccccc2c1O was read as TROY signal inh inactive, LMP1 NFkB inh inactive, EWS-Fli block inactive, TWEAK Fn14 block 95.9 and LGR2 inh inactive.
CCCC#Cc1cnc2c(c1)C(=O)N([C@@H](C)CO)C[C@@H](C)[C@H](CN(C)C(=O)C1CCOCC1)O2 was read as EWS-Fli block inactive and LGR2 inh inactive.
For O=C(/C=C/c1cccc([N+](=O)[O-])c1)NCCSCc1ccc(Cl)cc1 the results were TROY signal inh inactive, LMP1 NFkB inh inactive, EWS-Fli block 58, TWEAK Fn14 block inactive and LGR2 inh inactive.
COc1ccc(CN(C)C[C@@H]2OCCCC[C@@H](C)Oc3ccc(NC(=O)Nc4ccc(C(F)(F)F)cc4)cc3C(=O)N([C@@H](C)CO)C[C@H]2C)cc1 was read as EWS-Fli block 71.
Screening CC1CCN(C(=O)c2nc[nH]c2C(=O)O[C@H](C)c2ccccc2)CC1 returned TROY signal inh inactive, LMP1 NFkB inh inactive, EWS-Fli block inactive, TWEAK Fn14 block inactive and LGR2 inh inactive.
For C[C@H](CO)N1C[C@H](C)[C@@H](CN(C)Cc2ccncc2)Oc2c(NC(=O)Nc3ccc(C(F)(F)F)cc3)cccc2C1=O the results were EWS-Fli block inactive and LGR2 inh inactive.
For C[C@H](CO)N1C[C@H](C)[C@@H](CN(C)Cc2ccc(Cl)c(Cl)c2)Oc2ccc(NC(=O)CCCCCC(=O)Nc3ccccc3N)cc2CC1=O the results were EWS-Fli block inconclusive and LGR2 inh inactive.
`CC(=NNC(=S)N1CCCCCC1)c1cccc2cccnc12` gave TROY signal inh inactive, LMP1 NFkB inh 52.3, EWS-Fli block inactive, TWEAK Fn14 block inactive and LGR2 inh inactive.
For C[C@@H]1CN([C@H](C)CO)C(=O)c2cccc(NS(=O)(=O)c3ccc(Cl)cc3)c2O[C@@H]1CN(C)Cc1ccc(-c2ccccc2)cc1 the results were EWS-Fli block inactive and LGR2 inh inactive.
`C[C@@H]1CN([C@@H](C)CO)C(=O)c2cc(-c3ccncc3)cnc2O[C@@H]1CN(C)S(=O)(=O)c1ccccc1` gave EWS-Fli block inactive and LGR2 inh inactive.
Screening CC(C)c1ccc(S(=O)(=O)c2cc3cc(Br)ccc3oc2=O)cc1 returned TROY signal inh inactive, LMP1 NFkB inh inactive, TWEAK Fn14 block 54 and LGR2 inh inactive.
For Nc1c2ccccc2nc2ccccc12 the results were TROY signal inh inactive, LMP1 NFkB inh inactive, EWS-Fli block inactive, TWEAK Fn14 block inactive and LGR2 inh 96.0.
Screening CC(C)(C)c1ccc(C(=O)N/C(N)=N/c2nc3ccccc3o2)cc1 returned TROY signal inh inactive, LMP1 NFkB inh inactive and TWEAK Fn14 block inactive.
Screening Cc1nc2c(=O)n(C)c(=O)n(C)c2nc1Cl returned TROY signal inh inactive, LMP1 NFkB inh inactive, EWS-Fli block 59, TWEAK Fn14 block 50 and LGR2 inh inactive.
`Cc1cc(-c2nn3c(C)nnc3s2)ccc1NC(=O)C(C)(C)C` gave TROY signal inh inactive, LMP1 NFkB inh inactive and TWEAK Fn14 block 52.2.
`CC(=O)Nc1cc(N=Cc2ccc(O)cc2O)c(Cl)cc1Cl` gave TROY signal inh inactive, LMP1 NFkB inh inactive and TWEAK Fn14 block 99.
`CC(C)C(=O)N1CCN(c2ccc(NC(=O)c3cccs3)cc2Cl)CC1` gave TROY signal inh inactive, LMP1 NFkB inh inactive, EWS-Fli block inactive and TWEAK Fn14 block inactive.
`CCOC(=O)/C=C(\C)Sc1cc(=O)oc2ccccc12` gave TROY signal inh inactive, LMP1 NFkB inh 49.5 and TWEAK Fn14 block 56.8.
O=C(Cc1cccs1)NCC1CCCO1 (stereo not drawn) was read as TROY signal inh inactive, LMP1 NFkB inh inactive, EWS-Fli block inactive, TWEAK Fn14 block 51 and LGR2 inh inactive.
Screening CCOC(=O)c1c(SC)n(-c2ccccc2)c(=S)n(-c2ccccc2)c1=O returned TROY signal inh inactive, LMP1 NFkB inh inactive, EWS-Fli block inactive, TWEAK Fn14 block inactive and LGR2 inh inactive.
Cc1ccc(S(=O)(=O)Nc2ccc3c(c2)CC(=O)N([C@@H](C)CO)C[C@@H](C)[C@@H](CN(C)Cc2ccc(-c4ccccc4)cc2)O3)cc1 was read as EWS-Fli block inactive and LGR2 inh inactive.
Screening COc1ccc2nc(NC(=O)CSc3nc(SC)ns3)sc2c1 returned TROY signal inh inactive, LMP1 NFkB inh inactive, EWS-Fli block inactive, TWEAK Fn14 block 53 and LGR2 inh inactive.
`Fc1cccc(F)c1/C=C/c1ccc2ccccc2n1` gave TROY signal inh inactive, LMP1 NFkB inh inactive, TWEAK Fn14 block inactive and LGR2 inh 67.
For O=C(Nc1cccc(S(=O)(=O)N2CCCCCC2)c1)c1cc(=O)c2ccccc2o1 the results were TROY signal inh inactive, LMP1 NFkB inh inactive, EWS-Fli block inactive, TWEAK Fn14 block 62.5 and LGR2 inh inactive.
`CC[C@@]1(O)C(=O)OCc2c1cc1n(c2=O)Cc2cc3c(CN(C)C)c(O)ccc3nc2-1` gave TROY signal inh 78.8, LMP1 NFkB inh 75.3, EWS-Fli block 63.4, TWEAK Fn14 block inactive and LGR2 inh 96.8.
CCCN1[C@@H]2c3ccc(-c4ccccc4)c(=O)n3C[C@@H]2[C@@H](CO)[C@@H]1C(=O)NCCCN1CCOCC1 was read as EWS-Fli block inactive and LGR2 inh inactive.
For Cc1noc(C)c1NC(=O)N(C)C[C@@H]1Oc2ccc(NS(C)(=O)=O)cc2C(=O)N([C@@H](C)CO)C[C@H]1C the results were EWS-Fli block inactive and LGR2 inh inactive.
`Cc1ccc(S(=O)(=O)N(C)C[C@H]2Oc3c(NS(=O)(=O)c4cccs4)cccc3C(=O)N([C@@H](C)CO)C[C@H]2C)cc1` gave EWS-Fli block inactive and LGR2 inh inactive.
CC1CCc2c(sc(NC(=O)c3ccccc3C(=O)O)c2C#N)C1 (stereo not drawn) was read as TROY signal inh inactive, LMP1 NFkB inh inactive, EWS-Fli block inactive, TWEAK Fn14 block inactive and LGR2 inh inactive.
Screening Cc1ccccc1C(=O)Nc1ccc2c(c1)OCCO2 returned TROY signal inh inactive, LMP1 NFkB inh inactive, EWS-Fli block inactive, TWEAK Fn14 block 58 and LGR2 inh inconclusive.
`CCC(=O)N(C)C[C@@H]1[C@@H](c2ccc(-c3cccnc3)cc2)[C@H](CO)N1C(C)=O` gave EWS-Fli block inactive and LGR2 inh inactive.
